SMARCA2 activ – SMARCA2 function activation, primary screen; MG213 cells, MMTV-luciferase reporter, dexamethasone, overnight; activation, % at 9.1 µM; 1% of 370,000 active; in the data active = activation above about 7.8%
FXN GAA850 act – frataxin GAA850 promoter activation | HEK293 lucGAA850 FXN promoter luciferase reporter, 24 h; percent of 10 µM SAHA response | 0.56% of 360,000 active | activation, % at 6 µM;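 active = activation above the average of all compounds screened plus 3 SD, cutoff fixed separately per campaign, cut at about 7.5% in these data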
Hsp70 activator – switches on Hsp70 transcription | HeLa Hsp70 promoter luciferase reporter, luminescence; scaled: vehicle 0, proteasome-inhibitor control 100% | activation, % at 10 µM | 0.04% of 200,000 active | AID 1203;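 active = activation above the mean across all tested compounds plus 3 SD, cutoff set per campaign, cut at about 5.5% in these data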
HIF activator – HIF pathway transcriptional activation | U2OS HRE-luciferase reporter, luminescence; normalized: DMSO 0%, desferrioxamine 100% | activation, % at 7.5 µM (by protocol) | 0.32% of 300,000 active | AID 1910;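 active = mean activation of at least 10% of the iron chelator positive control signal, with at least half of replicates also reaching 10%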
GalR3 antag – antagonists of human GalR3; O60755; HEK293 GalR3-CNG cAMP membrane potential fluorescence; galR3 body fused to GalR1 C-terminus; inhibition, % at 3 µM; 0.44% of 360,000 active;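 active = inhibition above the screen-wide average plus 3 SD, cut at about 13% in these data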;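 also: forskolin and galanin both at EC90 stimulate the cells; cAMP rise reported by CNG channel membrane potential dye signal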
Target sequence (O60755 1-299 limits assumed): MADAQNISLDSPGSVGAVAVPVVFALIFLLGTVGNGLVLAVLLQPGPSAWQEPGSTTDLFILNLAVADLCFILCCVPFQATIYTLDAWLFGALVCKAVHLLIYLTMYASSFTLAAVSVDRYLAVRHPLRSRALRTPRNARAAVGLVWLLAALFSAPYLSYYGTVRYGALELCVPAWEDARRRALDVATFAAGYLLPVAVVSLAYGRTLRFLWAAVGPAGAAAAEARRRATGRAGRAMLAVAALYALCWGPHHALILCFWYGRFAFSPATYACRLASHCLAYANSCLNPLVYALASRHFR
SMARCA2 act conf – confirmation of SMARCA2 (BRM) function activators; shares compounds with SMARCA2 activ; MG213 cells, MMTV-luciferase with dexamethasone, luminescence, overnight; MG213 cells expressing E1A, Rb sequestered; DMSO wells 0%, reference activator 100%; activation, % at 9.1 µM; 30% of 3,500 active; AID 652260;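 active = activation above its plate's cutoff, the mean activation of tested wells plus 3 SD, cut at about 7.9% in these data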
GAL4-VP16 Luc – GAL4-VP16 reporter activation counter-screen; shares compounds with SMARCA2 activ; 41% of 3,500 active; activation, % at 9.1 µM; HEK293 GAL4-VP16 pG5luc reporter, luciferase luminescence; scaled: DMSO wells 0%, SAHA wells 100%; AID 686939;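 active = activation above the solvent-only control well mean plus 3 SD, averaged across control plates, cut at about 5.2% in these data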
Hits are given with their value; 0 = inactive; - = not tested or not shown; ! = repeats disagree. Rows were chosen to be rich in hits. Some 2.2% of all compounds tested hit in one or more screens of this group.

SMILES	SMARCA2 activ	FXN GAA850 act	Hsp70 activator	HIF activator	GalR3 antag	SMARCA2 act conf	GAL4-VP16 Luc
Cc1cc(Br)ccc1OCC(=O)N1CCCCCC1	0	0	0	0	0	-	-
COCCSc1nnc(-c2cccnc2)n1Cc1ccccc1	0	-	-	-	-	-	-
O=C1c2ccccc2-c2onc3ccc(NCCCn4ccnc4)c1c23	-	-	0	0	-	-	-
COC(=O)C[C@@H]1C[C@H]2c3cc(NC(=O)Nc4ccccc4F)ccc3O[C@H]2[C@@H](CO)O1	0	-	-	-	0	-	-
CC(C)c1cc(C(=O)NCc2ccco2)no1	9.0	0	0	0	0	0	7.3
COC(=O)C1CN(C2CC2)CCS(=O)(=O)N1Cc1cn(Cc2ccccc2)nn1 (stereo not given)	0	-	-	-	-	-	-
O=C(NNC1CC(=O)N(c2ccc3c(c2)OCCO3)C1=O)c1ccccc1 (stereo not given)	8.6	0	0	0	0	0	0
O=C(CCc1ccccc1)N[C@H]1[C@@H](OC(=O)c2ccc([N+](=O)[O-])cc2)CCC[C@]12C(=O)N(Cc1ccccc1)c1ccccc12	0	-	-	-	-	-	-
Cc1cc(=O)oc(C)c1C(=O)NNC(=O)C1(C)CC1Br (stereo not given)	8.9	0	-	0	0	0	0
Clc1ccccc1-c1nc(-c2cccnc2)no1	0	0	0	0	0	-	-
CCCn1c(C)cc(C(=O)Cn2nnc3ccccc3c2=O)c1C	9.1	0	0	0	0	10	7.3
COc1ccc(-n2cnc(=S)[nH]c2=S)cc1	13.6	0	-	-	0	21.3	0
CCCCCCCCN1C(=O)[C@@H](CC(=O)N2CCN(C(=O)OCC)CC2)C[C@@]2(C(=O)OC)C1=C[C@H](COCc1ccccc1)O[C@@H]2C	0	-	-	-	-	-	-
O=C(c1ccccc1)c1cnc(-c2ccc(Cl)cc2)s1	14.3	0	0	0	0	0	6.9
COc1ccc(-c2cc(C(=O)NN=C/C(C)=C/c3ccccc3)[nH]n2)cc1	0	-	-	-	-	-	-
C=CS(=O)(=O)N(Cc1ccc(F)cc1)C(=C)C(=O)OC	0	-	-	-	-	-	-
CCOC(=O)Nc1ccc2c(c1)[C@@]1(CC(=O)N(CC(C)C)C1c1ccccc1)C(=O)N2C (stereo not given in full)	0	-	-	-	-	-	-
CN1CCN(c2ccc(-c3cccc(NC(=O)COc4ccccc4)c3)nn2)CC1	8.4	0	-	0	0	0	12.5
COc1ccc(/C(O)=C2/C(=O)C(=O)N(c3ccccn3)C2c2ccc(F)cc2)cc1 (stereo not given)	11	0	-	0	0	0	0
C=CCN=C1NC(c2ccc(C(F)(F)F)cc2)C(C(=O)OC)=C(C)N1C (stereo not given)	0	-	-	-	0	-	-
O=C(CN1CCC(Cc2ccccc2)CC1)NCCc1ccc(F)cc1	0	0	0	0	0	-	-
CCN(CC)C(=O)c1cc2c(=O)c3cc(F)ccc3oc2nc1C	9.6	0	0	0	0	0	0
COc1ccc(C(=O)C(=O)N2CCN(C(=O)c3ccccc3C(F)(F)F)CC2)cc1OC	0	-	-	-	0	-	-
O=C(Nc1cccc([N+](=O)[O-])c1)c1ccc([N+](=O)[O-])o1	15	0	-	-	0	19	0
O=C(N/N=C/c1ccccc1)C(=O)N/N=C/c1ccccc1	0	0	-	0	0	-	-
SMILES	SMARCA2 activ	FXN GAA850 act	Hsp70 activator	HIF activator	GalR3 antag	SMARCA2 act conf	GAL4-VP16 Luc
COc1ccc2c(c1)CN1CN(CC(C)C)S(=O)(=O)CC21 (stereo not given)	0	-	-	-	-	-	-
CC(C)N(C[C@@H]1CSCCS(=O)(=O)N1)C(C)C	0	-	-	-	0	-	-
COc1ccc(Cc2nnc(NC(=O)c3ccccc3[N+](=O)[O-])s2)cc1	8.4	0	0	0	0	0	0
CCOc1ccc(NC(=S)NC(=O)c2ccco2)cc1	10.0	0	-	0	0	0	11.0
Cc1nnc(NC(=O)c2cc(S(=O)(=O)N(C)C)ccc2N2CCCC2)s1	9.1	0	-	-	0	0	0
Cc1nc2ccccn2c1C(=O)Nc1ccc(Cl)cc1	0	0	0	0	0	-	-
CCN(CC)CCCNC(=O)c1ccc2c3n(nc2c1)-c1ccc(Cl)cc1CO3	11	0	-	0	0	23	7.2
Cc1n[nH]c(=S)n1/N=C/c1cccc(OCc2ccccc2)c1	8.6	0	0	0	0	0	0
Cc1occc1C(=O)Nc1ccc(Br)cc1F	10	0	0	0	0	16	10.0
CCC(=O)Nc1ccc2c(c1)ncn2-c1ccc(C)cc1	8.6	0	0	0	0	0	8.7
Cc1ccc(C(=O)CCNc2cccc(Br)c2)o1	8.8	0	0	0	0	0	0
Cc1ccc(-c2cccc(NC(=O)C3C4C=CC(C4)C3C(=O)O)c2)o1 (stereo not given)	9.4	0	0	0	0	0	0
CCCc1cc(C(=O)Nc2ccc(C)cc2)no1	11.6	0	0	0	-	0	6.9
COCCN1Cc2cc(C(=O)OC)c3c(c2C1=O)c1cc(OC)ccc1n3C(=O)c1ccccc1	0	-	-	-	0	-	-
COc1ccc2noc3c2c1C(=O)c1ccccc1-3	15.5	0	-	0	0	8.4	0
CCNC(=O)NC(=O)C(C)Sc1nc2cc(C(=O)OC)ccc2c(=O)n1-c1ccccc1 (stereo not given)	9.4	0	0	0	0	0	0
O=C(Nc1c(-c2ccccc2)nc2ncccn12)C1CC1	0	-	-	-	-	-	-
Clc1ccc(-n2c(SCc3cccc4ccccc34)nnc2-c2ccco2)cc1	0	-	-	-	-	-	-
CCCOC(=O)c1ccc(Oc2cn[nH]c2-c2ccc(O)cc2O)cc1	0	0	-	0	0	-	-
CCSc1nnc(NC(=O)c2ccccc2)s1	10.7	0	0	0	0	0	5.5
O=C(CSc1nc2ccccc2s1)N/N=C/c1ccco1	8.8	0	0	0	0	8.9	0
O=C(N/N=C/c1ccc(OC(=O)c2ccccc2)cc1)c1cccc(O)c1	10.0	0	0	0	0	0	0
Cc1ccccc1NC(=O)N1CCCC(c2nc(-c3ccc(F)cc3)no2)C1 (stereo not given)	0	0	0	0	0	-	-
CCN(CC)CCn1c(=N)n(CC(O)COc2cccc(C)c2)c2ccccc21 (stereo not given)	8.3	0	0	0	0	0	0
N/C(=N\OC(=O)c1cccs1)c1cccc([N+](=O)[O-])c1	10.6	0	0	0	0	0	6.5
CSc1ccc(/C=N/NC(=O)c2cc(O)cc(O)c2)cc1	9.3	0	0	-	0	9.4	5.4

Compound activity from PubChem.
